Assay outcomes deposited in PubChem BioAssay by several laboratories.
LMP1 NFkB inh = EBV LMP1-driven NF-kappaB luciferase reporter inhibitors, primary screen, cell-based, luminescence, single point. LMP1-induced NF-kappaB luciferase reporter cells. inhibition, % at 12.5 µM. hit rate 0.69% among 350,000; in the data active = inhibition above about 41%; inconclusive = no clear call, values can overlap the other calls
PAX8 inh HTS = inhibitors of PAX8-driven TPO luciferase reporter, primary screen, RMG-I cells, single concentration. SteadyGlo, 24 h. inhibition, % at 12.6 µM. hit rate 1.2% among 360,000;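 active = mean replicate inhibition at least 60% with every replicate also reaching 60%; inconclusive = only one of the two criteria is met; inactive = mean below 60% and not all replicates reaching 60%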;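 also: luciferase light reporting Pax8 driven TPO promoter activity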
EWS-Fli block = EWS/Fli-driven NR0B1 reporter inhibitors, primary screen, A673 cells, NR0B1 luciferase, luminescence, MLPCN library; viability-normalised; hit rate 0.67% among 350,000; inhibition, % at 12.6 µM;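 active = mean inhibition of at least 50% after viability correction, with every replicate also passing that limit; inconclusive = mean reaches 50% but only one of two replicates passes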;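 also: firefly luciferase signal divided by Alamar Blue viability fluorescence both relative to DMSO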
LGR2 inh = inhibitors of bursicon-induced LGR2 CRE-luciferase signal, primary screen, cell-based, HEK293, CRE-luciferase reporter, bursicon stimulation. inhibition, % at 9.99 µM. AID 720647, 2013. bursicon-stimulated, 4 h. Drosophila bursicon receptor LGR2 (rickets). hit rate 0.35% among 380,000;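 active = drop in luminescence signal, shown as inhibition above about 50% in the replicate tests, limit read from the data, passing the limit was not always enough; inconclusive = probably only some replicates passing the limit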;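 also: agonist challenge used bursicon conditioned medium at about half maximal strength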
TROY signal inh = inhibitors of TROY-driven NF-kB signaling, primary screen, Q293 LMP1-TROYcd cells, NF-kB luciferase, uHTS; Q293 LMP1-TROYcd NF-kB luciferase reporter, 4 h; inhibition, % at 10 µM; hit rate 0.98% among 360,000;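 active = compounds whose plate-normalised and pattern-corrected inhibition of the luciferase reporter signal at the single screening dose is 50% or more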
TWEAK Fn14 block = inhibitors of TWEAK-Fn14 signaling, primary screen, luciferase reporter cells, uHTS; TWEAK-stimulated Fn14 reporter cells, luciferase luminescence, 8 h; inhibition, % at 10 µM; hit rate 2% among 360,000; in the data active = inhibition above about 50%
Large screens that a line does not name were inactive. The list is not random: actives were taken first. Their share in the collection is about 3.2%.

C[C@H](CO)N1C[C@H](C)[C@@H](CN(C)S(=O)(=O)c2cccs2)Oc2ccc(NC(=O)Nc3ccc(C(F)(F)F)cc3)cc2C1=O	TWEAK Fn14 block 60
O=C(C[C@H]1C=C[C@H](NS(=O)(=O)c2ccccc2)[C@H](CO)O1)NCc1ccc(Cl)c(Cl)c1	none (no result: LMP1 NFkB inh, TROY signal inh, TWEAK Fn14 block)
COc1cccc(N2CC(=O)Nc3c(oc4nc(-c5ccccc5)cc(C)c34)C2=O)c1	TROY signal inh 71
CC(=O)N(C)/C=C1\Sc2ccccc2C1=O	none (no result: PAX8 inh HTS, EWS-Fli block)
COc1ccccc1C(=O)Nc1nc2ccccc2s1	LMP1 NFkB inh 85, PAX8 inh HTS 101, EWS-Fli block 93, LGR2 inh 105, TROY signal inh 85, TWEAK Fn14 block 104
Cc1ccc(S(=O)(=O)Nc2ccc3c(c2)C(=O)N([C@H](C)CO)C[C@@H](C)[C@H](CN(C)Cc2ccc(C(F)(F)F)cc2)OCCCC[C@@H](C)O3)cc1	PAX8 inh HTS 102 (no result: LMP1 NFkB inh, TROY signal inh, TWEAK Fn14 block)
Fc1ccc(/C=N/NC(=S)Nc2ccc(Cl)cc2Cl)cc1	EWS-Fli block 53
COc1ccccc1NC(=O)N1CCCCN2[C@H](C1)[C@@H](c1ccc(-c3ccccc3)cc1)[C@@H]2CO	none (no result: LMP1 NFkB inh, LGR2 inh, TROY signal inh, TWEAK Fn14 block)
C[C@@H]1CC[C@]2(C(=O)O)CC[C@]3(C)C(=CCC4[C@@]5(C)CC[C@H](O)[C@@](C)(C(=O)O)C5CC[C@]43C)C2[C@]1(C)O (stereo not given in full)	none
COC(=O)Cc1ccc2sc(-c3ccccc3)nc2c1	TWEAK Fn14 block 56 (no result: EWS-Fli block)
C[C@@H]1CN([C@H](C)CO)C(=O)c2cc(NS(=O)(=O)c3cccs3)ccc2O[C@@H](C)CCCCO[C@H]1CN(C)S(=O)(=O)c1ccc(F)cc1	none (no result: LMP1 NFkB inh, TROY signal inh, TWEAK Fn14 block)
Oc1ccc(Nc2nc(NCC3CCCO3)c3ccccc3n2)cc1 (stereo not given)	none (no result: PAX8 inh HTS, EWS-Fli block, LGR2 inh)
COc1ccc(-n2c(COc3ccc(Cl)cc3)nnc2SCc2ccc(C#N)cc2)cc1	none (no result: PAX8 inh HTS, EWS-Fli block, LGR2 inh)
CN(C)CCN(Cc1ccc(Cl)cc1)c1ccccn1	LMP1 NFkB inh 52.2
C[C@H](CO)N1C[C@H](C)[C@@H](CN(C)Cc2ccc(C(=O)O)cc2)Oc2ccc(NS(=O)(=O)c3ccc(F)cc3)cc2C1=O	none (no result: LMP1 NFkB inh, PAX8 inh HTS, TROY signal inh, TWEAK Fn14 block)
CCc1ccccc1N(C(=O)CNC(=O)c1ccco1)C(C(=O)NC1CCCC1)c1cccnc1 (stereo not given)	none
C/C(=N/NC(=O)c1cc(C2CC2)[nH]n1)c1cccs1	LMP1 NFkB inh 60.3, TWEAK Fn14 block 88.7 (no result: EWS-Fli block, LGR2 inh)
O=C(CCCc1ccccn1)c1ccccc1	TWEAK Fn14 block 84
Cc1ccc(S(=O)(=O)Nc2ccc3c(c2)C(=O)N([C@@H](C)CO)C[C@@H](C)[C@@H](CN(C)Cc2ccc(C(F)(F)F)cc2)OCCCC[C@H](C)O3)cc1	PAX8 inh HTS 87 (no result: LMP1 NFkB inh, TROY signal inh, TWEAK Fn14 block)
COc1ccc(C(=O)N/N=C/c2ccc3cccc(OCc4ccccc4)c3n2)cc1	none (no result: EWS-Fli block, LGR2 inh)
COc1ccc2c3c([nH]c2c1)[C@@H](CO)N(S(C)(=O)=O)CC31CCN(CC2CCCCC2)CC1	none (no result: LMP1 NFkB inh, TROY signal inh, TWEAK Fn14 block)
COc1ccccc1C#Cc1ccc2c(c1)O[C@@H](CN(C)Cc1cccnc1)[C@H](C)CN([C@@H](C)CO)S2(=O)=O	PAX8 inh HTS 68 (no result: LMP1 NFkB inh, TROY signal inh, TWEAK Fn14 block)
COc1cc(C(=O)N/N=C/c2ccc(OC(=O)c3ccccc3Cl)cc2)ccc1O	TROY signal inh 53 (no result: EWS-Fli block)
Cc1cc(C(F)(F)F)c(C#N)c(SCC(=O)Nc2nc3ccccc3s2)n1	TROY signal inh 84.8, TWEAK Fn14 block 88.8
O=C(c1ccc2c(=O)n(Cc3ccc(Cl)cc3)c(=S)[nH]c2c1)N1CCCC1	none (no result: EWS-Fli block)
Cc1sc(NC(=O)CCCC(=O)O)c(C(N)=O)c1-c1ccccc1	EWS-Fli block 54.2, TWEAK Fn14 block 52.5
CO[C@@H]1CN(C)C(=O)c2ccc(NC(C)=O)cc2OC[C@@H](C)N(C(=O)Cc2cccnc2)C[C@H]1C	none (no result: LMP1 NFkB inh, TROY signal inh, TWEAK Fn14 block)
COc1cccc(NC(=O)N(C)C[C@@H]2Oc3ncc(/C=C/c4ccccc4)cc3C(=O)N([C@@H](C)CO)C[C@@H]2C)c1	none (no result: LMP1 NFkB inh, TROY signal inh, TWEAK Fn14 block)
COc1cc(OC)c2c(-c3cccc(-c4ccc(C(C)=O)cc4)c3)cc(=O)oc2c1	TROY signal inh 56, TWEAK Fn14 block 77 (no result: PAX8 inh HTS, EWS-Fli block, LGR2 inh)
Oc1ccc(-c2cnc3c(Nc4cccc(OC(F)(F)C(F)F)c4)nccn23)cc1	none (no result: LMP1 NFkB inh)
COCCNC(=O)C(c1cccs1)N(C(=O)Cn1nnc2ccccc21)c1ccccc1 (stereo not given)	none (no result: EWS-Fli block, LGR2 inh)
COc1ccc(Nc2nccc(-c3cccc(N)c3)n2)cc1	TWEAK Fn14 block 76
